Rows were chosen to be rich in hits. Some 8% of all compounds tested hit in one or more screens of this group.
HCMV inh = inhibitors of human cytomegalovirus; HFF cells, HCMV-luciferase reporter, 72 h; hits give low values; activity change, negative = inhibition, % at 57.5 µM; 410,000 tested, 4.5% active; AID 1259415; in the data active means activity change below about -60%; inconclusive means no clear call, values can overlap the other calls; inactive means above about -39%
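Two compound doses tested in HFFs infected with HCMV-luciferase, MOI 1 PFU/cell, 72 h at 37C. Lysate luminescence read with OneGlo; data normalized against buffer-only and 10uM Salinomycin inhibitor controls.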
Lassa entry inh = blocks Lassa virus binding to or entry into cells; 300,000 tested, 1.2% active; Lassa virus pseudotype entry inhibition, cell reporter; Potency, µM (top dose mostly 37.9 µM), usual class: inhibitors; calls by dose curve; tested in HEK293 cells; further: nearly all actives have a fitted effect of over 50% in size
SARS PLpro yeast = SARS-CoV PLP inhibition in yeast | S. cerevisiae expressing SARS-CoV PLpro, growth rescue | 330,000 tested, 0.19% active | AID 485353 | Potency, µM (series often up to 32.9 µM), actives largely listed as activators; calls by dose curve; further: nearly all actives have a fitted effect of over 55% in size
MARV entry inh = Marburg virus entry inhibition. Marburg virus pseudotyped entry inhibition, cell reporter. Potency, µM (top dose mostly 37.8 µM), usual class: inhibitors. 300,000 tested, 1.8% active. AID 540276; calls by dose curve; tested in HEK293 cells
FMDV antiviral = blocks foot and mouth disease virus. FMDV antiviral cell-based qHTS. Potency, µM (titrated, usually from 57.9 µM), usual class: inhibitors. 410,000 tested, 1.2% active. AID 1159524; calls by dose curve; tested in HEK293T cells; further: read-out not given here; nearly all actives have a fitted effect of over 45% in size
HCV inhibitor = blocks hepatitis C virus; 340,000 tested, 3.4% active; Potency, µM (highest dose often 41.8 µM), hits mostly inhibitors; Huh7.5.1 HCVcc-Cre infection, luciferase reporter, 44 h; active means well fitted inhibition curve with a large enough effect; inconclusive means small, poorly fitted or top-dose-only effect, or another doubt; inactive means no such curve, though single readings can be large or run the other way
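Antiviral activity was scored by luciferase reporter output from cells infected with HCVcc-Cre (~0.5 moi) in presence of compound, 44 h infection period, cells seeded 1,000/well 4 h prior.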
Each line names hits and unclear results; the compound was inactive in the other large screens.

CC1(C)CC2CC(C)(CN2C(=S)Nc2ccccc2)C1 (centres undefined)	HCMV inh -61
CC(=O)c1ccc2c(c1)N(CCCN(C)C)c1ccccc1S2	HCV inhibitor inconclusive (no result: Lassa entry inh, SARS PLpro yeast, MARV entry inh)
COc1ccc(CCN(Cc2cccs2)S(=O)(=O)c2ccc(S(=O)(=O)N3CCCCCC3)cc2)cc1OC	HCV inhibitor inconclusive
CCN1CCN(C(=O)c2cnn(-c3ncc4c(n3)-c3ccccc3CCC4)c2COC)CC1	none (no result: HCMV inh, Lassa entry inh, SARS PLpro yeast, MARV entry inh, HCV inhibitor)
COc1ccc(C2=C(CN(C)C)C(c3ccccc3)c3ccccc3O2)cc1 (centres undefined)	Lassa entry inh 13µM, MARV entry inh inconclusive
COc1ccc2nc(NC(=O)C3CCN(S(=O)(=O)c4cccc5nsnc45)CC3)sc2c1	HCMV inh -74.8, Lassa entry inh 4.61µM, MARV entry inh inconclusive, FMDV antiviral 7.94µM, HCV inhibitor inconclusive
Cc1ccc(-c2nc3c(c(SCC(=O)Nc4cccc(C(=O)O)c4)n2)Cc2cccc(C)c2O3)cc1	none (no result: HCMV inh, FMDV antiviral, HCV inhibitor)
CCOc1ccc(CN2CCN(Cc3ccc4c(c3)c3ccccc3n4CC)CC2)cc1	Lassa entry inh inconclusive, FMDV antiviral inconclusive (no result: SARS PLpro yeast, MARV entry inh, HCV inhibitor)
COc1ccc(/C=C2\SC(=O)N(CCCC(=O)Nc3ccc(C(=O)O)cc3)C2=O)cc1	HCMV inh -101, FMDV antiviral 4µM (no result: Lassa entry inh, SARS PLpro yeast, MARV entry inh, HCV inhibitor)
O=C(Nc1cccc(Cl)c1)Nc1cccc(C(=O)O)c1	Lassa entry inh inconclusive, MARV entry inh inconclusive, FMDV antiviral 14µM
CC(C)c1ccc(NC(=O)C2CCCN(S(=O)(=O)c3ccc4[nH]c(=O)ccc4c3)C2)cc1 (centres undefined)	HCMV inh -91.8, Lassa entry inh inconclusive, FMDV antiviral inconclusive (no result: SARS PLpro yeast, MARV entry inh, HCV inhibitor)
Cc1c(C(=O)Nc2cccc(Cl)c2)oc2ccc(S(=O)(=O)N(C)C3CCCCC3)cc12	HCMV inh inconclusive (no result: SARS PLpro yeast, MARV entry inh, HCV inhibitor)
CCOc1ccc(-n2nc3ccc(NC(=O)Cc4ccccc4)cc3n2)cc1	HCMV inh -107, FMDV antiviral 22µM (no result: SARS PLpro yeast, MARV entry inh, HCV inhibitor)
FC(F)c1nc2ccccc2[nH]1	none
CCOC(=O)C1=C(CN2CCN(c3ccc(Cl)cc3)CC2)NC(=O)NC1c1ccc(OC)cc1 (centres undefined)	HCMV inh inconclusive, FMDV antiviral inconclusive (no result: SARS PLpro yeast, MARV entry inh, HCV inhibitor)
COc1cc2ncn(-c3cc(OC(C)c4ccccc4Cl)c(C(N)=O)s3)c2cc1OC (centres undefined)	Lassa entry inh 2.5µM (no result: HCMV inh, SARS PLpro yeast, MARV entry inh, FMDV antiviral, HCV inhibitor)
Cc1ccc(CS/C(Nc2ccccc2C)=C(\C#N)C(=O)NCc2ccco2)c(C)c1	Lassa entry inh 3.7µM, MARV entry inh inconclusive
O=C(NCC(c1ccco1)N1CCN(c2ccc(F)cc2)CC1)OCc1ccccc1 (centres undefined)	Lassa entry inh 1.3µM, MARV entry inh inconclusive, HCV inhibitor inconclusive
Cc1cc(Cl)c(OCCCNCc2ccccc2)c(Br)c1	MARV entry inh inconclusive, HCV inhibitor 25µM
COc1ccc(C2CC(=O)N(Cc3cccc(C)c3)c3c2c(C)nn3-c2nc(C)cc(C)n2)c(OC)c1 (centres undefined)	MARV entry inh inconclusive (no result: SARS PLpro yeast, HCV inhibitor)
Cn1cnnc1SCC(=O)N1N=C2/C(=C/c3ccco3)CCCC2C1c1ccco1 (centres undefined)	HCMV inh -61
O=C(c1ccncc1)N1CCC[C@@]2(CCN(Cc3ccncc3)C2)C1	none (no result: HCMV inh, Lassa entry inh, SARS PLpro yeast, MARV entry inh, HCV inhibitor)
CCC(=O)OCc1cnc(C)c2oc(=O)c(C(=O)Nc3ccc(CC)cc3)cc12	none (no result: SARS PLpro yeast, MARV entry inh, HCV inhibitor)
Cc1cccc(Cn2c(=O)c3c(nc4n3CCCN4Cc3ccccc3)n(C)c2=O)c1	MARV entry inh inconclusive, FMDV antiviral inconclusive, HCV inhibitor 11µM
CCOC(=O)c1c(C)[nH]c(C)c1S(=O)(=O)N1CCC(C(=O)Nc2ccccc2CC)CC1	none (no result: SARS PLpro yeast, MARV entry inh, HCV inhibitor)
COc1ccc(OCCNc2cc(Cl)ccc2[N+](=O)[O-])cc1	HCMV inh -65, HCV inhibitor inconclusive (no result: FMDV antiviral)
O=C(NCc1ccccc1)N[C@H]1CC[C@@]23CCCN2C(=O)CCC[C@H]3C1Cc1ccccc1 (some centres undefined)	none (no result: Lassa entry inh, SARS PLpro yeast, MARV entry inh, FMDV antiviral, HCV inhibitor)
COc1ccc2[nH]c(=O)c(CN(CCO)S(=O)(=O)c3ccc(C)cc3)cc2c1	none (no result: Lassa entry inh, MARV entry inh)
COc1cc2c(C(F)(F)F)c(-c3ccsc3)oc(=O)c2cc1OC	none (no result: Lassa entry inh, MARV entry inh)
FC(F)(F)c1cccc(CC2CN(Cc3ccccc3)Cc3ccccc3N2c2cc(Cl)cc(Cl)c2)c1 (centres undefined)	HCMV inh -98 (no result: Lassa entry inh, SARS PLpro yeast, MARV entry inh, HCV inhibitor)
CCOC(=O)N1CCN(C(=O)c2ccc3c(c2)N(Cc2ccccc2F)C(=O)c2ccccc2S3(=O)=O)CC1	none (no result: SARS PLpro yeast, HCV inhibitor)
O=C(N/C(=C/c1ccc(Cl)cc1)C(=O)N1CCOCC1)c1ccccc1	HCMV inh -78, MARV entry inh inconclusive
COc1cccc2c(=O)cc(C)n(CC(=O)Nc3cccc(C)c3)c12	HCMV inh inconclusive, FMDV antiviral inconclusive, HCV inhibitor 8.9µM
COc1cc2c(cc1OC)CN(c1nc(-c3cccnc3)nc3ccccc13)CC2	Lassa entry inh inconclusive, MARV entry inh inconclusive, FMDV antiviral 16µM, HCV inhibitor 14µM
Cc1nn(-c2ccccc2)c(Cl)c1C(=O)NNC(=O)c1ccncc1	none (no result: Lassa entry inh, MARV entry inh)
NS(=O)(=O)c1ccc(CCNCC(=O)N2CCC(Cc3ccccc3)CC2)cc1	HCMV inh -61, HCV inhibitor 11µM (no result: Lassa entry inh, MARV entry inh)
Cc1ccc2ccc(C(Nc3ccccc3)c3ccccc3)c(O)c2n1 (centres undefined)	none (no result: Lassa entry inh, SARS PLpro yeast, MARV entry inh, HCV inhibitor)
CCc1ccc(C2c3c(-c4cc(C)ccc4O)n[nH]c3C(=O)N2CCO)cc1 (centres undefined)	Lassa entry inh inconclusive, MARV entry inh inconclusive (no result: SARS PLpro yeast, HCV inhibitor)
CCCCOC(=O)c1ccc(NC(=S)NC(=O)c2ccco2)cc1	Lassa entry inh 15.8µM, MARV entry inh inconclusive
CCc1ccccc1NC(=O)Cn1c(=O)n(CC(=O)NCCc2ccccc2)c(=O)c2ccccc21	none (no result: SARS PLpro yeast, HCV inhibitor)
CCOc1ccc(C(=O)Nc2ccccc2N2CCOCC2)cc1	HCMV inh inconclusive
C=C(Cl)COc1ccc2c(CC)cc(=O)oc2c1	HCV inhibitor 8.9µM (no result: FMDV antiviral)
CC(=O)Nc1ccc(C(=O)CSc2nnc3cc(C)c4ccccc4n23)cc1	none (no result: SARS PLpro yeast, HCV inhibitor)
O=C(CCl)Nc1ccc(N=Nc2ccccc2)cc1	Lassa entry inh inconclusive, MARV entry inh inconclusive
COC(=O)c1cc(-c2ccc(NC(C)=O)cc2)nc2ccccc12	HCMV inh -68, Lassa entry inh inconclusive, MARV entry inh inconclusive, HCV inhibitor inconclusive
Cc1cc(C)cc(NC(=O)/C(C#N)=C/c2cn(CC(=O)NCc3ccco3)c3ccccc23)c1	HCMV inh -85, Lassa entry inh inconclusive, MARV entry inh inconclusive, FMDV antiviral inconclusive, HCV inhibitor inconclusive
OCC(Cc1ccccc1)Nc1c2ccccc2nc2ccccc12 (centres undefined)	HCMV inh -63, MARV entry inh inconclusive, FMDV antiviral inconclusive
CCCOc1ccc(Cc2c(Cl)nc(SC)nc2N(C)C)cc1	HCMV inh -67, Lassa entry inh inconclusive, MARV entry inh inconclusive, FMDV antiviral inconclusive, HCV inhibitor inconclusive
CC(=O)N(C)c1ccc(OCC(O)Cn2c(C)nc3ccccc32)cc1 (centres undefined)	Lassa entry inh inconclusive, MARV entry inh inconclusive, FMDV antiviral inconclusive, HCV inhibitor 11µM

Screening results as filed in PubChem.
